The source of these data is PubChem BioAssay (Tox21).

The structures appear in SMILES notation. Values joined by “and” are separate entries in the source; they are usually repeats but may differ in a detail not shown here. Identical values can stand only once. Values without a mark were called inactive. Records with an inconclusive call do not appear. Active and inactive are the calls of the source. Unless noted, the call rests on the fitted dose curve; in most records, active means well fitted curve in the direction sought with a large enough effect in the repeat runs; inconclusive means weak or mixed curves; inactive means no such curve, though single readings can be large; an effect the other way counts as inactive or inconclusive.

A short description of test [1]: qHTS assay for small molecule agonists of the p53 signaling pathway (AID 651631; calls by dose curve; further: nearly all actives have a fitted effect of over 15% in size; further: potency means the concentration at half of the fitted maximal effect). An outline of the steps:
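Quantitative high-throughput format: 4,000 p53RE-bla HCT-116 cells/well, 5 h pre-incubation, 16 h compound exposure at 37 °C, 2 h room-temperature substrate step, fluorescence intensity measured.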

Test [2] can be described thus: qHTS assay for small molecules that induce genotoxicity in human embryonic kidney cells expressing luciferase-tagged ATAD5 (AID 651632). Further: nearly all actives have a fitted effect of over 15% in size. An outline of the steps:
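Luminescent reporter readout, HEK293T ATAD5-luc line: 16 hr drug exposure (37C, 5% CO2) followed by Amplite, 30 min RT.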
In general terms: qHTS replaces the single test concentration by a dilution series.

Test [3] is described as follows: qHTS assay for small molecule agonists of the p53 signaling pathway - cell viability (AID 651633; calls by dose curve;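 further: p53RE-bla HCT reporter cells with a stable beta-lactamase p53 reporter; series mostly up to about 83 µM; nearly all actives have a fitted effect of over 30% in size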). An outline of the steps:
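p53RE-bla cells, seeded at 4,000 per well and rested 5 h at 37 C/5% CO2, received compounds in DMSO for 16 h at 37 C. CellTiter-Glo was then added, and luminescence was read after 30 min at room temperature to gauge cytotoxicity.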

Test [4] in a line: qHTS assay for small molecules that induce genotoxicity in human embryonic kidney cells expressing luciferase-tagged ATAD5 - cell viability (AID 651634; calls by dose curve; further: nearly all actives have a fitted effect of over 25% in size; further: potency means the concentration at half of the fitted maximal effect). An outline of the steps:
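Viability read: CellTiter-Fluor fluorescence, 30 min at 37C. Cells: HEK293T, luciferase-tagged ATAD5. Exposure: 15.5 hr, 37C, 5% CO2, compound or DMSO vehicle.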

A short description of test [5]: qHTS assay for small molecule disruptors of the mitochondrial membrane potential - cell viability (AID 720634; calls by dose curve;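 further: human HepG2 liver cancer cells; series mostly up to about 83 µM; nearly all actives have a fitted effect of over 20% in size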). An outline of the steps:
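HepG2, 1 hr compound, 37 C. ATP luminescence via CellTiter-Glo, 30 min RT, same well as m-MPI.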

Test [6] is described as follows: qHTS assay for small molecule disruptors of the mitochondrial membrane potential (AID 720635). Further: potency means the concentration at half of the fitted maximal effect. An outline of the steps: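 HepG2 cells (2,000/well) attached overnight at 37C, then took compound for 1 hr at 37C, 5% CO2. Mito-MPS dye was added for 30 min; fluorescence was read at 490/535 nm (monomers) and 540/590 nm (aggregates).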
The nature of test [7]: qHTS assay to test for compound auto fluorescence at 590 nm (red) in HepG2 cells (AID 720674). An outline of the steps:
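Compound auto-fluorescence is scored relative to Rose Bengal sodium, measured at 540/590 nm in live HepG2 cultures after 1 hr compound contact (37 C, 5% CO2).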

Test [8] is described as follows: qHTS assay to test for compound auto fluorescence at 535 nm (green) in HepG2 cells (AID 720675).
The nature of test [9]: qHTS assay to test for compound auto fluorescence at 460 nm (blue) in HEK293 cells (AID 720678). An outline of the steps:
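Blue read-out at excitation 405 nm and emission 460 nm follows overnight compound exposure of HEK293 cells at 37C in 5% CO2. Activity is given as auto fluorescence equivalency to triamterene.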

Test [10] in a line: qHTS assay to test for compound auto fluorescence at 590 nm (red) in HEK293 cells (AID 720679). An outline of the steps: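 Red channel, Ex/Em 540/590nm; signal expressed as equivalency to Rose Bengal sodium. HEK293, 2,000 cells/well, 10% dialyzed FBS; 23 nL compound pinned after 4-5 hr attachment; overnight 37C/5% CO2 before reading.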
On the % scale 0 is the no-effect control and ±100 the full control effect.

Turning to `CCC[CH2][Sn]([CH2]CCC)([O]C(C)=O)[O]C(C)=O`, the results for the Potency in test [1], in test [4] and in test [6] were 1.95 µM (active), 1.23 µM (active) and 15.5 µM (active), respectively. The Potency entry in test [2], in test [3], in test [5], in test [8] and in test [9] was “inactive” each time. Moreover, the call in test [7] and in test [10] was inactive.
In the case of `C#CC1(O)CCCCC1`, the Potency entry in test [1], in test [2], in test [3], in test [4], in test [5] and in test [8] was “inactive” throughout. Further, in test [9], the Potency entry was “inactive”. In addition, the result in test [10] was inactive.
In the case of `CCCCC(CC)COC(=O)OOC(C)(C)C` (stereo not given), the Potency result in [1], in [2], in test [3], in test [4], in test [5] and in test [8] was “inactive” in each case. The Potency entry in [9] is “inactive”. Besides, the molecule was classed as inactive in test [7] and in test [10].
Consider `CC(C)=CCN1CC[C@@]2(C)c3cc(O)ccc3C[C@@H]1[C@@H]2C`, for which the Potency result in test [1], in test [2], in [3], in test [4], in [5] and in test [6] was “inactive” each time. Further, the Potency entry in test [8] and in test [9] was “inactive” throughout. Further, the molecule was called inactive in test [7] and in test [10].
Turning to `OCC(Br)CBr` (stereo not given), the Potency entry in test [1], in [2], in test [3], in [4], in test [5] and in test [8] was “inactive” each time. The Potency result in [9] is “inactive”. For the same molecule, the call in test [10] was inactive.
With `COc1ccc2c3c1O[C@H]1[C@H](O)CC[C@H]4[C@@H](C2)N(C)CC[C@@]341`, the Potency entry in [1], in test [2], in [3], in test [4], in test [5] and in [6] was “inactive” in each case. The Potency result in test [8] and in test [9] was “inactive” each time. In addition, in test [10], the molecule was called inactive.
As to `CC(Cl)CCl` (stereo not given), the Potency entry in [1], in test [2], in test [3], in test [4], in test [5] and in test [6] was “inactive” throughout. Moreover, the Potency result in [8] and in test [9] was “inactive” each time. In addition, the call in test [7] and in test [10] was inactive.
As to `C=Cc1cccc(CCl)c1`, the Potency entry in test [1], in test [2], in test [3], in [4], in test [5] and in test [6] was “inactive” in each case. Besides, the Potency entry in test [8] and in test [9] was “inactive” throughout. Moreover, the result in [7] and in test [10] was inactive.
`CC[C@]1(O)CC[C@H]2[C@@H]3CCC4=CCCC[C@@H]4[C@H]3CC[C@@]21C`: the results for the Potency in [1], in [4] and in [6] were 3.76 µM (active), 10.6 µM (active) and 7.5 µM (active), respectively. Besides, the Potency entry in test [2], in test [3], in test [8] and in test [9] was “inactive” in each case. The result in test [7] and in [10] was inactive.
Regarding `CCOP(=S)(NC(C)C)Oc1ccccc1C(=O)OC(C)C` (stereo not given), the Potency result in test [1], in test [2], in test [3], in [4], in test [8] and in test [9] was “inactive” throughout. For the same molecule, the Potency in test [6] was 27.3 µM (active). Moreover, the outcome in test [7] and in test [10] was inactive.
For the molecule `CCC(C)Br` (stereo not given), the Potency entry in test [1], in test [2], in test [3], in test [4], in test [5] and in [9] was “inactive” throughout. For the same molecule, the molecule was classed as inactive in test [7] and in test [10].
As for `O=[N+]([O-])c1ccccc1-c1ccccc1`, the Potency result in test [1], in test [2], in test [3], in test [4], in test [5] and in test [6] was “inactive” in each case. Besides, the Potency entry in [8] and in test [9] was “inactive” in each case. The call in test [7] and in test [10] was inactive.
Take `CCCCON=O`: the Potency result in test [1], in [2], in test [3], in [4], in test [5] and in test [8] was “inactive” each time. The Potency result in [9] was “inactive”. Further, the outcome in test [7] and in test [10] was inactive.
With `ClC1=C(Cl)[C@]2(Cl)[C@@H]3[C@H]4C[C@H]([C@@H]5O[C@H]45)[C@@H]3[C@@]1(Cl)C2(Cl)Cl`, the Potency result in test [1], in test [2], in test [3], in [4], in [5] and in test [8] was “inactive” each time. Also, the Potency result in test [9] is “inactive”. In test [6], the Potency is 16.8 µM (active) and 19.3 µM (active). Besides, the molecule was classed as inactive in [10].
On to `CC(C)c1c(CN(C)C(C)Cc2ccccc2)n(C)n(-c2ccccc2)c1=O` (stereo not given), for which the Potency result in [1], in test [2], in [3], in [4], in [5] and in [6] was “inactive” in each case. In test [7], the fluorescence, relative to Rose Bengal was 0.213% [at 18.6 µM]. Besides, the fluorescence, % of fluorescein control in [8] is -0.0089% [at 18.6 µM]. Moreover, the fluorescence, % of triamterene in test [9] is -0.225% [at 18.6 µM]. In test [10], the fluorescence, % of fluorescent control was -0.993% [at 18.6 µM].
Consider `CCCC[N+]1(C)CCCC1` (tested in a mixture with another compound), for which the Potency entry in test [1], in test [2], in [3], in test [4], in test [5] and in [8] was “inactive” in each case. Further, the Potency entry in [9] is “inactive”. For the same molecule, the molecule was called inactive in test [7] and in test [10].
`O=Cc1ccccc1`: the Potency entry in test [1], in test [2], in test [3], in test [4], in [5] and in test [6] was “inactive” each time. In addition, the Potency result in test [8] and in [9] was “inactive” throughout. The result in [10] was inactive.
Consider `Clc1c(Cl)c(Cl)c(Cl)c(Cl)c1Cl`, for which the activation in [1] is -4.73% [at 8.3 µM]; in test [2], 3.25% [at 8.08 µM]. Further, the activity change, negative = cytotoxicity was -24.8% [at 8.08 µM] in [3] and 3.14% [at 8.08 µM] in test [5]. For the same molecule, in [4], the activity, negative = cytotoxicity was 8.7% [at 8.08 µM]. In test [7], the fluorescence, relative to Rose Bengal was -0.0012% [at 3.72 µM]. Besides, the fluorescence, % of fluorescein control in test [8] was -0.0433% [at 3.72 µM]. For the same molecule, the fluorescence, % of triamterene in test [9] is -0.0308% [at 3.72 µM]. Further, in test [10], the fluorescence, % of fluorescent control was -0.0042% [at 3.72 µM].
As for `C[N+]1(C)[C@@H]2CC[C@H]1CC(OC(=O)C(CO)c1ccccc1)C2` (stereo not given in full), the Potency entry in test [1], in test [2], in [3], in [4], in test [5] and in test [6] was “inactive” throughout. The Potency entry in test [8] and in [9] was “inactive” in each case. In addition, the result in test [7] and in [10] was inactive.
With `COCCC#N`, the Potency result in test [1], in test [2], in test [3], in [4], in test [5] and in test [6] was “inactive” throughout. Further, the Potency entry in test [8] and in test [9] was “inactive” throughout. Also, the molecule was classed as inactive in test [7] and in test [10].
For the molecule `O=C(Cl)c1ccccc1F`, the Potency result in [1], in [2], in test [3], in test [4], in [5] and in test [6] was “inactive” each time. The Potency result in test [8] and in test [9] was “inactive” throughout. The molecule was called inactive in [7] and in [10].
Take `NC(=O)C(Cl)Cl`: the Potency result in [1], in test [2], in [3], in test [4], in [5] and in [6] was “inactive” each time. Moreover, the Potency result in [8] and in test [9] was “inactive” throughout. The molecule was classed as inactive in test [7] and in [10].
